Inconclusive results are not listed. Where a call stands in place of a potency, no number is given. Where a structure was tested more than once in an assay, its records may differ in their call. The source made the active and inactive calls. Calls follow the shape of the dose curve; as a rule, active = well fitted activation curve with a large enough effect in the repeat runs; inconclusive = weak or mixed curves; inactive = flat fitted curve, though single readings scatter.
Also: nearly all actives have a fitted effect of over 45% in size.
Potency is read from the fitted curve at half-maximal effect.

The first assay in a line: A CellTox Green Cytotoxicity Assay to monitor cytotoxicity in HEK293 cells - 24 hour (AID 1224875). The following applies: CellTox Green fluorescence; series mostly up to 76.8 µM. The gist of the method: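 Each value comes from one timepoint of a single continuous run in which HEK293 cells with CellTox Green were exposed to compound for up to 40 h at 37 C, dye fluorescence rising with cell death.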
For `C[C@@H](NCCCc1cccc(C(F)(F)F)c1)c1cccc2ccccc12`, the Potency is 23.9 µM (active).

For the compound `CC(C)(C)C(=O)OCOC(=O)[C@@H]1N2C(=O)[C@@H](NC(=O)[C@H](N)c3ccccc3)[C@H]2SC1(C)C`, the Potency entry was “inactive”.

Take `O=[N+]([O-])c1ccccc1Nc1ccccc1`: the Potency entry was “inactive”.

Consider `CC(C)(C)c1ccc(C(=O)O)cc1`, for which the Potency entry is “inactive”.

On to `CCCCCCCC(=O)[O-].CCCCCCCC(=O)[O-].[Zn+2]`, for which the Potency entry was “inactive”.

Consider `CCCCCCCCCCC=O`, for which the Potency result was “inactive”.

For `CCCCCCCC[P+](CCCCCCCC)(CCCCCCCC)CCCCCCCC`, the Potency was 4.87 µM (active).

`C[C@H](CCC(=O)O)[C@H]1CC[C@H]2[C@@H]3CC[C@@H]4C[C@H](O)CC[C@]4(C)[C@H]3CC[C@]12C`: the Potency entry is “inactive”.

For the compound `CC(C)c1ccc2c(c1)CC[C@H]1[C@](C)(CN)CCC[C@]21C`, the Potency was 19.5 µM (active).

Regarding `O=C(O)c1ccc(Cl)c(Cl)c1`, the Potency result was “inactive”.

In the case of `NC(=NCCCCCCN=C(N)/N=C(\N)Nc1ccc(Cl)cc1)/N=C(\N)Nc1ccc(Cl)cc1`, the Potency was 24.4 µM (active) [middle of 4 runs].

On to `COc1cccc(N)c1`, for which the Potency result is “inactive”.

For `CCCCCCCC/C=C/CCCCCCCC1=NCCN1CCO`, the Potency was 24.5 µM (active).

For the compound `Cc1cc(O)c2ccccc2c1O`, the Potency is 9.52 µM (active).

In the case of `O=C1C=CC(=O)N1c1ccc(Cc2ccc(N3C(=O)C=CC3=O)cc2)cc1`, the Potency is 38.9 µM (active).

Turning to `O=C1C=CC(=O)N1`, the Potency was 20 µM (active).

Take `CCCCCCCC/C=C\CCCCCCCCOCCO`: the Potency result is “inactive”.

With `Cc1cc(O)c(C(C)(C)C)cc1Sc1cc(C(C)(C)C)c(O)cc1C`, the Potency is 48.9 µM (active).

Turning to `NNC(=O)c1cccc(C(=O)NN)c1`, the Potency entry is “inactive”.

Consider `CCCCCCCCNC(C)C(O)c1ccc(SC(C)C)cc1` (stereo not drawn), for which the Potency was 16.9 µM (active).

With `C=CC(=O)OCC(CO)(COCC(COC(=O)C=C)(COC(=O)C=C)COC(=O)C=C)COC(=O)C=C`, the Potency was 54.3 µM (active).

`CC[C@H]1O[C@]2(CC[C@@H]1C)C[C@@H]1C[C@@H](C/C=C(\C)C[C@@H](C)/C=C/C=C3\CO[C@@H]4[C@H](O)C(C)=C[C@@H](C(=O)O1)[C@]34O)O2`: the Potency was 48.5 µM (active).

Consider `CN(C)[C@@H]1C(=O)C(C(N)=O)=C(O)[C@@]2(O)C(=O)C3=C(O)c4c(O)ccc(Cl)c4[C@@H](O)[C@H]3C[C@@H]12`, for which the Potency entry was “inactive”.

As to `CC(=O)N1CCN(c2ccc(OC[C@H]3CO[C@](Cn4ccnc4)(c4ccc(Cl)cc4Cl)O3)cc2)CC1`, the Potency was 43.6 µM (active).

For the compound `COc1ccc(C(=O)/C(Br)=C\C(=O)O)cc1`, the Potency was 34.7 µM (active).

Regarding `CN(C)CCCOC1(Cc2ccccc2)CCCCCC1`, the Potency entry is “inactive”.

On to `Oc1c(Cl)cc(Cl)c2cccnc12`, for which the Potency entry was “inactive”.

As for `O=C1CCCCCN1SSN1CCCCCC1=O`, the Potency entry was “inactive”.

Regarding `O=C(c1ccc(O)cc1O)c1ccc(O)cc1O`, the Potency result is “inactive”.

Take `OCCN1CCN(CC/C=C2/c3ccccc3Sc3ccc(C(F)(F)F)cc32)CC1`: the Potency was 26.8 µM (active).

Turning to `Nc1ccc2cc(S(=O)(=O)O)cc(O)c2c1N=Nc1ccccc1C(F)(F)F`, the Potency entry was “inactive”.

As to `CN(C)[C@@H]1C(=O)C(C(N)=O)=C(O)[C@@]2(O)C(=O)C3=C(O)c4c(O)cccc4C[C@H]3C[C@@H]12`, the Potency result was “inactive”.

As to `C1CCCC1`, the Potency result is “inactive”.

Take `CCCC(c1cc(C(C)(C)C)c(O)cc1C)c1cc(C(C)(C)C)c(O)cc1C`: the Potency was 55.6 µM (active).

`Oc1cc2ccccc2c2ccccc12`: the Potency was 19.5 µM (active).

A short description of another assay: A CellTox Green Cytotoxicity Assay to monitor cytotoxicity in HepG2 cells - 16 hour (AID 1224876). To be noted: CellTox Green fluorescence; series mostly up to 76.8 µM. The gist of the method: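 Continuous culture of HepG2 cells with a membrane-impermeant DNA dye; rising fluorescence marks dead cells. Compound exposure lasted up to 40 h at 37 C, with reads every 8 h from 0 h.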
As to `CC(C)(C)c1ccc(C(=O)O)cc1`, the Potency result was “inactive”.

For the compound `CCCCCCCC[P+](CCCCCCCC)(CCCCCCCC)CCCCCCCC`, the Potency was 12.2 µM (active).

As to `CC(C)c1ccc2c(c1)CC[C@H]1[C@](C)(CN)CCC[C@]21C`, the Potency is 19.5 µM (active).

Turning to `O=C(O)c1ccc(Cl)c(Cl)c1`, the Potency entry was “inactive”.

Turning to `NC(=NCCCCCCN=C(N)/N=C(\N)Nc1ccc(Cl)cc1)/N=C(\N)Nc1ccc(Cl)cc1`, the Potency is 19.8 µM (active) [middle of 4 runs].

For `CCCCCCCC/C=C/CCCCCCCC1=NCCN1CCO`, the Potency is 21.9 µM (active).

Consider `Cc1cc(O)c2ccccc2c1O`, for which the Potency is 13.4 µM (active).

On to `O=C1C=CC(=O)N1c1ccc(Cc2ccc(N3C(=O)C=CC3=O)cc2)cc1`, for which the Potency is 13.8 µM (active).

In the case of `CCCCCCCCNC(C)C(O)c1ccc(SC(C)C)cc1` (stereo not drawn), the Potency was 16.9 µM (active).

`CC[C@H]1O[C@]2(CC[C@@H]1C)C[C@@H]1C[C@@H](C/C=C(\C)C[C@@H](C)/C=C/C=C3\CO[C@@H]4[C@H](O)C(C)=C[C@@H](C(=O)O1)[C@]34O)O2`: the Potency was 48.5 µM (active).

`CN(C)[C@@H]1C(=O)C(C(N)=O)=C(O)[C@@]2(O)C(=O)C3=C(O)c4c(O)ccc(Cl)c4[C@@H](O)[C@H]3C[C@@H]12`: the Potency entry was “inactive”.

On to `COc1ccc(C(=O)/C(Br)=C\C(=O)O)cc1`, for which the Potency result is “inactive”.

Take `CN(C)CCCOC1(Cc2ccccc2)CCCCCC1`: the Potency result is “inactive”.

Turning to `Oc1c(Cl)cc(Cl)c2cccnc12`, the Potency result was “inactive”.

Consider `O=C1CCCCCN1SSN1CCCCCC1=O`, for which the Potency entry was “inactive”.

As to `CN(C)[C@@H]1C(=O)C(C(N)=O)=C(O)[C@@]2(O)C(=O)C3=C(O)c4c(O)cccc4C[C@H]3C[C@@H]12`, the Potency entry was “inactive”.

As to `C1CCCC1`, the Potency entry was “inactive”.

In the case of `Clc1ccccc1C(c1ccccc1)(c1ccccc1)n1ccnc1`, the Potency is 38.9 µM (active) and inactive.
